Experimental data: paper PMC4336329 (PLoS ONE, 2015)
About 14,000 (4.5%) of roughly 310,000 compounds showed an effect of 50% or more. Effects have a minus sign here. The entries come from a sample that favours strong results as a whole.

Biological target: human ether-à-go-go-related gene (hERG) potassium channel (human, UniProt Q12809)
Assay: primary screen, population patch clamp on CHO cells stably expressing hERG; higher = less effect of the substance
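Further: peak tail current of the secondary pulse compared with the same well before compound.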

Chain of human ether-à-go-go-related gene (hERG) potassium channel (Q12809 whole entry, looked up): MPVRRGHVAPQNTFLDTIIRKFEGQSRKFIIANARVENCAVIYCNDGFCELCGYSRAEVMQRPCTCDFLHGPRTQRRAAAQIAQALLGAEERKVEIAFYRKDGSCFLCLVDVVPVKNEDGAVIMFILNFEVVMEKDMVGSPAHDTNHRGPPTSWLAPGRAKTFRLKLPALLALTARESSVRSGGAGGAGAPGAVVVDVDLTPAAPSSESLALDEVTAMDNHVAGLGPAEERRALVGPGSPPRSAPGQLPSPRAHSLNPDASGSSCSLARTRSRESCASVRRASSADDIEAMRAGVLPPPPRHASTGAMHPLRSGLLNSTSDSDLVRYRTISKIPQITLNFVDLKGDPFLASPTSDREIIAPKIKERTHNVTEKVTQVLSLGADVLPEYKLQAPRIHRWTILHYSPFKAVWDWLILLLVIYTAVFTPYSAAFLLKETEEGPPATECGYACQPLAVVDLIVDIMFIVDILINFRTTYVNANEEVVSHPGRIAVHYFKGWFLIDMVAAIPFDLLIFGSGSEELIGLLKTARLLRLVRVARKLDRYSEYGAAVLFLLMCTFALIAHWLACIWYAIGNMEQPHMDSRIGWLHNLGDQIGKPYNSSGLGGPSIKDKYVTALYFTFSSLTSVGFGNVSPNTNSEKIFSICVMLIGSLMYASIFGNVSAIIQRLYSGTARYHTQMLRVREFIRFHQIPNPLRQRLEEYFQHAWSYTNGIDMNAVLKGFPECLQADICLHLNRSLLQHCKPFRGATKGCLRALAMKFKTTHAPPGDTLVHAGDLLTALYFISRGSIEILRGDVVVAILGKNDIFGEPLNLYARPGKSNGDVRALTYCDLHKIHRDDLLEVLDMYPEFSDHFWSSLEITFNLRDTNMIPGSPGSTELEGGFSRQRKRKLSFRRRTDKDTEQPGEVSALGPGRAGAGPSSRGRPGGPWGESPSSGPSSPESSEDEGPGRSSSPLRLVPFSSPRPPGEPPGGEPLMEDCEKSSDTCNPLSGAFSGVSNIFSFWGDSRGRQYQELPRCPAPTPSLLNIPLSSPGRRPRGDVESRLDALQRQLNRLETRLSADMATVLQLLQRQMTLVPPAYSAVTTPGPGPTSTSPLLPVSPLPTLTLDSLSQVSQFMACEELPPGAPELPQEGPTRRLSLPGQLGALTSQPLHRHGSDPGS

Row | SMILES | hERG current change (%, negative = inhibition) at 10uM
1 | Cc1ccc(S(=O)(=O)NCc2ccc(C(=O)NCCCN3CCC(Cc4ccccc4)CC3)cc2)cc1 | -80.6%
2 | CNC(=O)c1ccsc1NC(=O)CS(=O)(=O)c1ccc(Cl)cc1 | -38.6%
3 | CCc1nnc(NC(=O)CSc2ncc(-c3ccccc3)n2C)s1 | -0.226%
4 | O=C(Cc1ccc(F)cc1)Nc1nnc(SCC(=O)NC2CCCC2)s1 | 1.56%
5 | O=C(N/N=C/c1ccc([N+](=O)[O-])cc1)C(=O)N1CCCC1 | 13.5%
6 | O=C(NCc1ccccn1)c1cn(-c2ccccc2)nc1-c1ccc(Cl)cc1 | -1.67%
7 | COc1ccc(N(C(=O)c2ccc(Cl)cc2)C2=CC3CCC(C2)N3C)cc1.Cl (stereo not shown) | -82%
8 | COc1ccccc1NC(=O)c1ccc(NC(=O)COC(=O)CC(NC(=O)c2ccccc2Cl)c2ccccc2)cc1 (stereo not shown) | 6.73%
9 | O=C(c1ccc(F)cc1)c1cn(Cc2ccc(F)cc2)c2cc3c(cc2c1=O)OCCO3 | -71.1%
10 | COc1cc(OC)cc(C(=O)NCCCCc2ccccc2)c1 | -56%
11 | CSCCC(NC(=O)COc1ccccc1)C(=O)N1CCN(C(C)=O)CC1 (stereo not shown) | -5.67%
12 | CN1CCN(Cc2ccccc2Sc2ccccc2)CC1.O=C(O)/C=C\C(=O)O | -82%
13 | O=C1CC[C@H](O)CCN1[C@H](CSc1ccc(Br)cc1)Cc1ccccc1 | -24.3%
14 | O=C(COC(=O)C1(c2ccc(F)cc2)CCCC1)NC1CC1 | 0.676%
15 | O=C(NC(=S)NCC1CCCO1)c1cccc([N+](=O)[O-])c1 (stereo not shown) | 2.05%
16 | COC(=O)CCCC1=CC2=CC(=O)C(C)(OC(=O)c3cnc4ccccc4n3)C(=O)C2=CO1 (stereo not shown) | 7.07%
17 | Br.CCCN(CCC)C1CCc2ccc(O)cc2C1 (stereo not shown) | -70%
18 | CCOC(=O)c1c(CNc2ccncc2)n(C)c2cc(Br)c(O)cc12.Cl | 18.8%
19 | COc1ccccc1OCC(=O)Nc1c2c(nn1-c1ccccc1)CS(=O)(=O)C2 | -8.22%
20 | O[C@H]1c2ccccc2[C@H](Cc2cncs2)[C@@H]1Br | 0.746%
21 | Cc1ccc(C)c(N2CCN(C(=O)C3CCN(S(=O)(=O)c4cccc5nsnc45)CC3)CC2)c1 | -8.49%
22 | CCCCCN(C(=O)CCC(=O)OCC(=O)c1cccc(OC)c1)c1c(N)n(CCCC)c(=O)[nH]c1=O | -64.6%
23 | O=S(=O)(Nc1ccc(OC(F)F)cc1)c1ccc(-c2ccon2)s1 | -15.3%
24 | CCN(CC)CCC(c1cc(OC)c(OC)c(OC)c1)c1c(OC)cc(OC)c2c(-c3ccccc3)cc(=O)oc12 (stereo not shown) | -16.8%
25 | Cl.OC(CN1C2=NCCN2c2ccccc21)c1ccccc1 (stereo not shown) | -42.7%
